This passage reports growth results from PubChem BioAssay (NCI).

Each structure is given as a SMILES string. This is part of a sample that, as a whole, favours compounds with a hit. Of some 83,000 tested, about 20% had one in any assay.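 Values shown are percent growth following 48 h exposure of cells in 96-well plates to a single concentration of compound; below 10 was considered active.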 Unmarked numbers belong to inactive results. Activity calls are given as the source filed them.

Among the test systems are EKVX NSCLC; SN12C renal; UO-31 renal; TK-10 renal; ACHN renal; CAKI-1 renal; A498 renal; CCRF-CEM leukemia; MOLT-4 leukemia; SR leukemia; RPMI-8226 leukemia; OVCAR-8 ovarian; OVCAR-5 ovarian; OVCAR-4 ovarian; SK-OV-3 ovarian; IGROV1 ovarian; OVCAR-3 ovarian; HS 578T breast; NCI/ADR-RES ovarian; SK-MEL-2 melanoma.
What all share (assay): NCI-60 one-dose screen, 48 h (100 = growth as untreated, 0 = no growth, -100 = all killed)
Settings in all cases: 10 µM unless noted

For `CCNCCNc1cc(-c2ccc(C#N)cc2)c(C#N)c2nc3ccccc3n12`, the growth is 76% in the experiment with EKVX NSCLC; 59.3% in the experiment with SN12C renal; -21.3% (active) in the experiment on UO-31 renal; 82.3% in the experiment on TK-10 renal; 3.09% (active) in the experiment on ACHN renal; 57.4% with CAKI-1 renal. For the same compound, the growth in the experiment on A498 renal is 60.7%; in the experiment with CCRF-CEM leukemia it was 27.5%; in the experiment on MOLT-4 leukemia, 51.2%; in the experiment on SR leukemia, -1.04% (active); in the experiment with RPMI-8226 leukemia, 51.6%; in the experiment on OVCAR-8 ovarian, 38.7%. In addition, the growth in the experiment on OVCAR-5 ovarian is 75.6%; in the experiment on OVCAR-4 ovarian, -34% (active); with SK-OV-3 ovarian, 87.4%; in the experiment on IGROV1 ovarian it was 47.7%; in the experiment with OVCAR-3 ovarian, -47.7% (active); with HS 578T breast it was 25.2%. The growth with NCI/ADR-RES ovarian was 60.9%.

Take `Fc1ccc(Nc2ccc3cc(OCCCN4CCOCC4)ccc3n2)cc1F`: the growth with EKVX NSCLC was 61.2%; in the experiment on SN12C renal, 68.4%; with UO-31 renal, 19.5%; with TK-10 renal it was 66.6%; in the experiment on ACHN renal, 67.2%; in the experiment with CAKI-1 renal, 70.7%. The growth in the experiment on A498 renal is 36.8%; in the experiment with CCRF-CEM leukemia, 75.4%; in the experiment with MOLT-4 leukemia, 61.9%; with SR leukemia, 8.16% (active); in the experiment on RPMI-8226 leukemia, 49.5%; with OVCAR-8 ovarian, 66.8%. Moreover, the growth in the experiment with OVCAR-5 ovarian is 56.8%; in the experiment with OVCAR-4 ovarian, 49.4%; in the experiment with SK-OV-3 ovarian, 72.8%; in the experiment on IGROV1 ovarian, 72.8%; with OVCAR-3 ovarian, 68.1%; in the experiment on HS 578T breast, 40.6%. In addition, the growth in the experiment on NCI/ADR-RES ovarian is 59.8%.

In the case of `Nc1c(C(=O)c2ccc(Cl)s2)sc2nc3c(cc12)CCCC3`, the growth in the experiment with SK-MEL-2 melanoma is 105%; in the experiment with SN12C renal it was 94.4%; in the experiment with UO-31 renal it was 81.2%; in the experiment with TK-10 renal, 151%; with ACHN renal, 112%; in the experiment with CAKI-1 renal, 87%. Moreover, the growth was 72% in the experiment with A498 renal; 99.9% in the experiment with CCRF-CEM leukemia; 99.5% in the experiment with MOLT-4 leukemia; 90.9% with RPMI-8226 leukemia; 105% with OVCAR-8 ovarian; 137% in the experiment on OVCAR-5 ovarian. The growth was 112% in the experiment with OVCAR-4 ovarian; 90.8% in the experiment with SK-OV-3 ovarian; 104% in the experiment on IGROV1 ovarian; 106% with OVCAR-3 ovarian; 111% in the experiment on HS 578T breast; 101% in the experiment on NCI/ADR-RES ovarian.

`COc1ccc(NC(=O)C(=O)c2c[nH]c3ccc(F)cc23)cc1`: the growth is 106% with SK-MEL-2 melanoma; 98.9% in the experiment with SN12C renal; 132% in the experiment with TK-10 renal; 93.8% with ACHN renal; 93.1% in the experiment with CAKI-1 renal; 65.8% with A498 renal. Besides, the growth was 97.8% in the experiment with CCRF-CEM leukemia; 90.8% in the experiment with MOLT-4 leukemia; 81.4% with SR leukemia; 92.7% with RPMI-8226 leukemia; 99% in the experiment with OVCAR-8 ovarian; 106% in the experiment on OVCAR-5 ovarian. Further, the growth in the experiment on OVCAR-4 ovarian was 102%; with SK-OV-3 ovarian it was 89.4%; in the experiment on IGROV1 ovarian it was 118%; in the experiment with OVCAR-3 ovarian, 99.8%; with NCI/ADR-RES ovarian, 96.2%.

For the compound `O=C(c1ccccc1)c1ccc(Cl)c([N+](=O)[O-])c1`, the growth in the experiment on SK-MEL-2 melanoma is 95.3%; in the experiment with SN12C renal, 97%; in the experiment on UO-31 renal, -87.9% (active); in the experiment on TK-10 renal, 107%; in the experiment with ACHN renal, 98.2%; in the experiment with CAKI-1 renal it was -2.29% (active). Moreover, the growth in the experiment on A498 renal is 57.1%; in the experiment with CCRF-CEM leukemia, 13.5%; in the experiment with SR leukemia, -3.1% (active); with RPMI-8226 leukemia, 82.3%; in the experiment on OVCAR-8 ovarian, 97.8%; in the experiment with OVCAR-5 ovarian, 99.1%. Moreover, the growth with OVCAR-4 ovarian was 99.5%; in the experiment with SK-OV-3 ovarian, 108%; in the experiment with IGROV1 ovarian, 43.6%; in the experiment on OVCAR-3 ovarian, 75.7%; with HS 578T breast, 87.7%; with NCI/ADR-RES ovarian, 108%.

As to `CCc1c(C(=O)N[C@@H]2c3cc(Cl)ccc3CC[C@@H]2O)[nH]c(C)c1C(C)=O`, the growth is 76% in the experiment on EKVX NSCLC; 94.7% in the experiment on SN12C renal; 76.8% with UO-31 renal; 87.4% with TK-10 renal; 77.6% with ACHN renal; 71.5% in the experiment with CAKI-1 renal. The growth in the experiment with A498 renal is 67.6%; with CCRF-CEM leukemia it was 85.2%; with MOLT-4 leukemia, 68.8%; with SR leukemia, 52.5%; in the experiment with RPMI-8226 leukemia, 59.7%; with OVCAR-8 ovarian, 71.4%. Also, the growth in the experiment with OVCAR-5 ovarian is 97.9%; in the experiment with OVCAR-4 ovarian it was 95.9%; with SK-OV-3 ovarian, 74.4%; in the experiment on IGROV1 ovarian it was 59%; in the experiment on OVCAR-3 ovarian, 81.8%; in the experiment with HS 578T breast, 77.5%. The growth with NCI/ADR-RES ovarian is 82.7%.

As to `Cc1nc(C)c(-c2nn3c(-c4cccc(F)c4)nnc3s2)s1`, the growth in the experiment on SK-MEL-2 melanoma was 102%; in the experiment on SN12C renal, 97.6%; in the experiment with UO-31 renal, 83.9%; in the experiment with TK-10 renal it was 77.6%; in the experiment on ACHN renal, 117%; with CAKI-1 renal it was 103%. The growth with CCRF-CEM leukemia was 90.4%; in the experiment with MOLT-4 leukemia it was 87%; with SR leukemia it was 69.3%; with RPMI-8226 leukemia, 96.2%; in the experiment with OVCAR-8 ovarian, 94.7%; in the experiment on OVCAR-5 ovarian, 112%. The growth was 112% with OVCAR-4 ovarian; 104% in the experiment with SK-OV-3 ovarian; 106% with IGROV1 ovarian; 113% with OVCAR-3 ovarian; 105% in the experiment with HS 578T breast; 91.3% in the experiment with NCI/ADR-RES ovarian.

As to `CCCCNC(=O)NS(=O)(=O)c1ccc(N2N=C(c3ccc(C)cc3C)CC2c2ccc(N(C)C)cc2)cc1` (stereo not drawn), the growth in the experiment on SK-MEL-2 melanoma is 78%; in the experiment with SN12C renal, 59.4%; in the experiment with UO-31 renal, 51.4%; in the experiment on TK-10 renal, 83%; with ACHN renal it was 48.6%; in the experiment on CAKI-1 renal it was 63%. Besides, the growth with A498 renal was 62.6%; with CCRF-CEM leukemia, 43.3%; in the experiment on MOLT-4 leukemia, 48.4%; in the experiment with RPMI-8226 leukemia, 34.2%; with OVCAR-8 ovarian it was 57.7%; in the experiment on OVCAR-5 ovarian, 84.6%. For the same compound, the growth in the experiment on OVCAR-4 ovarian was 64%; in the experiment with SK-OV-3 ovarian it was 97.7%; with IGROV1 ovarian, 89.9%; with OVCAR-3 ovarian, 51.2%; with NCI/ADR-RES ovarian, 46.8%.

`NC(N)=N/N=C/CO`: the growth with SK-MEL-2 melanoma was 107%; in the experiment with SN12C renal it was 109%; in the experiment on UO-31 renal, 80.9%; with TK-10 renal it was 98.7%; in the experiment on ACHN renal it was 102%; in the experiment on CAKI-1 renal, 99.4%. Besides, the growth in the experiment with A498 renal is 117%; in the experiment on CCRF-CEM leukemia, 93.8%; in the experiment with SR leukemia it was 92%; with RPMI-8226 leukemia, 103%; with OVCAR-8 ovarian it was 103%; in the experiment on OVCAR-5 ovarian, 104%. The growth was 96% with OVCAR-4 ovarian; 102% with SK-OV-3 ovarian; 108% with IGROV1 ovarian; 107% in the experiment on OVCAR-3 ovarian; 112% in the experiment with HS 578T breast; 95.5% with NCI/ADR-RES ovarian.
